# Sampled rows, rich in hits. Any-hit rate of the full collection: about 2.4%.
# D2 ag-1: Beta-Arrestin HTS for Positive Allosteric Modulators of the Human D2 Dopamine Receptor: Agonists. DiscoveRx PathHunter D2 beta-arrestin, luminescence, 90 min; 100% = 57 uM dopamine signal. activation, % (concentration not given with the values). 360,000 compounds, 0.084% hits. AID 624465, 2012; in the data active = activation above about 40%
# Target sequence (P14416 whole entry, looked up): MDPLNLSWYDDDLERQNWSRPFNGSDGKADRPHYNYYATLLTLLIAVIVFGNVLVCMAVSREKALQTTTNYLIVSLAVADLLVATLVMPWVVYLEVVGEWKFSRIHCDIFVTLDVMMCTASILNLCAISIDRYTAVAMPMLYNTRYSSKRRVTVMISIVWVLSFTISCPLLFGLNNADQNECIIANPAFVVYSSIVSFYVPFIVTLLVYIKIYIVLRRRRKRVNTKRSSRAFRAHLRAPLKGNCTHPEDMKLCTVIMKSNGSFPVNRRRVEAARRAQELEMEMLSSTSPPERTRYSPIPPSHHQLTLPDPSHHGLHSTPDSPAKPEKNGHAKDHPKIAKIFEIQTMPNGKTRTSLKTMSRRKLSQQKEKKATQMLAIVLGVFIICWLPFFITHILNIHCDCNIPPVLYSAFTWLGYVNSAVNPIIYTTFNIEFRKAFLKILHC
#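 DiscoveRx PathHunter D2 beta-arrestin cells (2,100/well) attached overnight, then compound-stimulated 90 min at 37 C in HBSS/10 mM HEPES/0.1% Tween-20 buffer; beta-galactosidase complementation read by luminescence after 1 h at ambient temperature. Dopamine 57 uM final (EC100) as control.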
# D2 PAM-1: Beta-Arrestin HTS for Positive Allosteric Modulators of the Human D2 Dopamine Receptor: Potentiators; DiscoveRx D2 beta-arrestin cells, luminescence, 90 min; 100% = 57 uM dopamine signal; 360,000 compounds, 0.23% hits; AID 624464, 2012; potentiation, % (no concentration beside the values); in the data active = potentiation above about 50%
#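 PathHunter D2 cells, attached overnight at 37 deg C, received compound in DMSO plus dopamine at EC20 (50 nM final) for 90 min at 37 deg C. Beta-arrestin recruitment was read as luminescence after 1 h with detection reagent at ambient temperature.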
# D2 antag: HTS Assay for Allosteric Antagonists of the Human D2 Dopamine Receptor: Primary Screen for Antagonists | 340,000 compounds, 2% hits | inhibition, % at 10 µM | HEK293 TREx D2 cells, calcium flux, dopamine EC80; in the data active = inhibition above about 30%; inactive = below that, where a call was filed; also: 0% is about no effect
#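 Tetracycline-induced HEK293 T-REx cells expressing D2 force-coupled to calcium signalling were dye-loaded, exposed to compound for 180 s, then challenged with an EC80 of dopamine; calcium flux was followed kinetically for a further 180 s.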
# D2 ag-2: HTS Assay for Allosteric Agonists of the Human D2 Dopamine Receptor: Primary Screen for Agonists; D(2) dopamine receptor (Homo sapiens), P14416; HEK293 T-REx D2 cells, calcium flux agonist mode; activation, % at 2 µM; 340,000 compounds, 0.53% hits;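 active = activation over 3 SD above normal in the single-dose calcium agonist read, cut at about 30% in these data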; also: 0% is about no effect
#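 In this primary screen, compounds producing a positive calcium signal within 180 s of addition to tetracycline-induced, force-coupled HEK293 Trex D2 cells are flagged; cells are dye-loaded with a no-wash calcium kit beforehand.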
# D2 PAM-2: HTS Assay for Positive Allosteric Modulators of the Human D2 Dopamine Receptor: Primary Screen for Potentiators | D(2) dopamine receptor (Homo sapiens), P14416 | 340,000 compounds, 0.34% hits | HEK293 T-REx D2, calcium flux, EC20 dopamine potentiation | AID 485347, 2010 | potentiation, % at 10 µM;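 active = potentiation over 3 SD above the plate norm, cut at about 30% in these data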; also: 0% is about no effect
#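 Primary screen. Calcium kinetics in induced HEK293 T-REx D2 cells: compound pre-addition 180 s, EC20 dopamine, 180 s more.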
# The depositor's hits bear a star; ? = inconclusive; / = no result shown.
SMILES,D2 ag-1,D2 PAM-1,D2 antag,D2 ag-2,D2 PAM-2
Cc1nc2ccn(Cc3ccco3)c(=O)c2cc1C(=O)NCc1ccc(Cl)cc1,/,/,/,3,6
O=C(c1cccs1)N1CCN(c2ccccc2)CC1,-2,-4,31*,0,-2
CCOC(=O)c1c(NC(C)=O)sc2c(O)c(Br)cc(Br)c12,2,13,36*,0,7
Cc1cccc(NC(=O)c2nc[nH]c2C(=O)N2CCc3ccccc3C2)c1,-1,-25,86*,0,-28
Cc1oc(-c2ccccc2F)nc1CN1CCC(C(=O)NCCC2=CCCCC2)CC1,-4,-8,32*,6,2
CCc1ccc(-n2nc(CO)c(C(=O)NCCCCc3ccccc3)n2)cc1,/,/,/,0,0
O=C(NC1CCCCC1)N1CCc2ccccc2C1,-4,-26,-3,0,2
O=C(Cc1ccccc1)Nn1c(O)c(/C=C2\C=Nc3ccccc32)sc1=S,-2,-13,-13,34*,-3
Cc1cc(C)n(C(=O)CN2C(=O)c3ccccc3C2=O)n1,-1,-6,3,-1,-2
CCc1ccc(-c2cc(C)no2)cc1S(=O)(=O)NC(C)Cc1ccco1 (stereo unspecified),2,0,5,0,84*
COc1ccc(S(=O)(=O)N(C)C)cc1NC(=O)COC(=O)c1nc2nccc(C)n2n1,-2,-11,40*,-1,7
c1ccc(N2CCN(Cc3ccc4c(c3)OCO4)CC2)nc1,65*,91*,/,/,/
COC(=O)c1ccccc1NS(=O)(=O)c1ccc(NC(C)=O)cc1,-2,-1,-7,1,17
Cc1ccc(S(=O)(=O)N2CCN(C(=O)COC(=O)/C=C/c3ccc(F)cc3)CC2)c(C)c1,1,-11,3,0,5
CCOC(=O)c1c(O)cc(C)cc1Nc1ccccc1,-1,-4,32*,2,4
Cc1coc2c1c(C)cc1oc(=O)c(CC(=O)NCc3ccc(Cl)cc3)c(C)c12,/,/,/,0,20
O=[N+]([O-])c1nn(-c2cccc(Cl)c2)n(O)c1=NCc1cccnc1,?,59*,0,-1,0
O=C(CCC(=O)N1CCOc2ccc(Cl)cc21)NCCCN1CCN(Cc2ccccc2)CC1,0,-13,41*,1,-15
O=C(Nc1ccc(S(=O)(=O)NC2=NCCCCC2)cc1)c1cccs1,-3,1,/,/,/
Cc1cc(C(=O)NC2CCCC2)c2ccccc2n1,1,-8,/,/,-1
Cc1cccc(OCc2nc(CC(=O)Nc3ccc(Cl)cc3)cs2)c1,/,/,/,-1,0
CCOC(=O)c1noc2ncnc(N3CCN(c4ccccc4OC)CC3)c12,/,/,/,1,3
CC(C)c1ccc(NC(=O)CCNS(=O)(=O)c2ccc3c(c2)oc(=O)n3C)cc1,/,/,/,0,/
CC(=O)N1c2ccccc2C(=O)C1N1CCN(c2ccccc2F)CC1 (stereo unspecified),/,/,/,/,3
Cc1ccc(-c2onc3ccc(C=O)cc23)cc1,10,59*,2,-1,0
SMILES,D2 ag-1,D2 PAM-1,D2 antag,D2 ag-2,D2 PAM-2
COC(=O)c1ccc2c(c1)NC(=O)C(N1CCOCC1)S2 (stereo unspecified),2,2,-1,-1,-6
O=C(NCc1ccco1)c1ccc2c(c1)C(=O)c1ccccc1-2,3,-7,30*,-2,14
COc1cccc2c1[C@@H]1CN(CCCCn3c(=O)[nH]c4c(sc5ncc(-c6ccccc6)nc54)c3=O)C[C@@H]1CO2,-5,-35,56*,2,-19
CC(=O)c1ccccc1OCCOc1ccccc1C(C)=O,-6,0,-4,0,1
O=C(COC(=O)C1CCN(c2ccc(C(F)(F)F)cn2)CC1)Nc1ncc(Cl)cc1Cl,-1,-1,35*,0,1
COC(=O)c1cc(C(=O)N2CCN(c3cccc(Cl)c3)CC2)cc([N+](=O)[O-])c1,12,17,30*,0,-4
COc1ccc(NC(=O)C2CCCN(c3cc(C)nc4ncnn34)C2)cc1 (stereo unspecified),2,3,30*,0,-11
O=C(NC1CCN(Cc2ccccc2)CC1)c1cccc(Br)c1,-1,-13,98*,0,-26
COc1ccc(NC(=O)c2cc3c(s2)-c2c(C)cccc2OC3)c(OC)c1,/,/,/,0,-19
Cc1ccc(-c2onc(C)c2C)cc1S(=O)(=O)Nc1cccc(Cl)c1C,/,/,/,/,-4
COC(=O)c1c(CSc2cccc(C)c2)noc1C(=O)NCc1ccco1,-1,-23,0,-2,-10
CC(C)c1ccc(NC(=O)C2CC3CCC2C3)cc1 (stereo unspecified),0,-2,11,0,-4
COC(=O)c1nc2n(n1)C(c1cc(OC)ccc1OC)C(C(=O)Nc1ccc(C)cc1C)=C(C)N2 (stereo unspecified),/,/,/,0,-8
CCC(C(=O)Nc1ccc(C)c(Cl)c1)n1c(=O)c(-c2ccccc2NC(C)=O)nc2ccccc21 (stereo unspecified),/,/,/,/,-10
O=C(CN1CCc2ccccc2C1)Nc1ccccc1C(F)(F)F,13,-2,4,34*,-4
COc1ccc(/C(N)=N/OC(=O)c2c(-c3ccccc3Cl)noc2C)cc1OC,?,56*,-16,0,4
Cc1nc2ccccn2c(=O)c1CCN1CCC(C(=O)c2ccc(F)cc2)CC1,-7,-25,95*,-1,-28
COc1ccc(Cc2noc(CN(C)CCN3CCc4ccccc4C3)n2)cc1OC,-2,-22,-32,2,-23
Cc1ccc(Oc2nc(-c3ccccc3)ncc2S(=O)(=O)c2ccc(C)cc2)cc1,0,0,40*,-1,2
O=C(Nc1ncc(S(=O)(=O)c2ccc([N+](=O)[O-])cc2)s1)c1ccc2ccccc2c1,14,73*,/,/,/
